High-throughput results from PubChem.
Only some compounds are listed: those with a hit (about 3.2% of all), similar ones and a draw of the others.
NadD block = inhibitors of S. aureus NadD, primary screen, biochemical, colorimetric, uHTS; Nicotinate-nucleotide adenylyltransferase NadD (Staphylococcus aureus N315); purified NadD enzyme, colorimetric absorbance read-out; inhibition, % at 20 µM; 0.78% of 360,000 active; AID 602399, 2012; in the data active = inhibition above about 26%
MsrA act = bovine MsrA enzyme activators, primary screen, biochemical, absorbance, HTS. activation, % at 10.6 µM. purified bovine MsrA, absorbance read-out. Methionine sulfoxide reductase A (Bos taurus). AID 602163, 2012. 0.3% of 360,000 active; in the data active = activation above about 7.5%;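 also: 0% = vehicle and 100% = reference activator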
DAGLB inhibitor = DAGLB lipase inhibitors, primary screen, biochemical, fluorescence, HTS | Diacylglycerol lipase-beta (Homo sapiens), Q8NCG7 | HEK293T DAGLB membrane lysate, EnzChek fluorogenic substrate | inhibition, % at 5.17 µM | 0.059% of 340,000 active; in the data active = inhibition above about 34%;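 also: 0% = enzyme with vehicle and 100% = wells lacking enzyme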
Pemphigus Ab inh = inhibitors of pemphigus antibody binding to DSG3, primary screen, biochemical, bead-based, flow cytometry, scFv-GFP. binding (percent of control), % at 10 µM. 0.48% of 310,000 active. DSG3-coupled beads, scFv-anti-DSG3-GFP binding; stronger effect = lower value. AID 588358, 2011;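 active = binding more than 3 SD below its plate's average and above zero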;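 also: hits lower antibody fragment binding to DSG3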
MsrA inhibitor = bovine MsrA enzyme inhibitors, primary screen, biochemical, absorbance, HTS; Methionine sulfoxide reductase A (Bos taurus); purified bovine MsrA, absorbance read-out; inhibition, % at 15.5 µM; 0.75% of 360,000 active; in the data active = inhibition above about 4.5%;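 also: 0% = vehicle wells with enzyme and 100% = reference inhibitor wells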
rCAG RNA binder = binders of r(CAG) RNA repeats, primary screen, biochemical, fluorescence; r(CAG) RNA repeat, TO-PRO-1 dye displacement fluorescence; inhibition, % at 3 µM; 1.3% of 370,000 active; AID 651821, 2012;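 active = inhibition above the plate cutoff, the mean of all test compounds on that plate plus 3 SD, cut at about 35% in these data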;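 also: 0% = DMSO alone and 100% = 100 µM mitoxantrone as full dye displacement; higher means more dye released from RNA so lower well fluorescence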
NadD conf = inhibitors of S. aureus NadD, confirmation, biochemical, colorimetric, single concentration | shares compounds with NadD block | 13% of 2,000 active | inhibition, % at 20 µM | purified S. aureus NadD, colorimetric enzyme assay; in the data active = inhibition mostly above about 42%, no sharp cut-off; inactive = mostly below about 42%
The depositor's hits bear a star; x = no result shown.

SMILES	NadD block	MsrA act	DAGLB inhibitor	Pemphigus Ab inh	MsrA inhibitor	rCAG RNA binder	NadD conf
CCOc1ccc2c(ccc(/C=C/c3cc(C)c4cccnc4c3O)[n+]2C)c1	55*	1	13	x	x	x	89*
O=C(COC(=O)c1ccc(NS(=O)(=O)c2cccs2)cc1)NCc1ccco1	30*	-3	1	87	x	x	32
Cc1cc(Br)cc2c(C(=O)Nc3c(C)n(C)n(-c4ccccc4)c3=O)cc(-c3cccs3)nc12	30*	-2	0	96	0	0	10
CCCNC(=O)N(C)C[C@@H]1Oc2ncc(-c3ccncc3)cc2C(=O)N([C@H](C)CO)C[C@@H]1C	16	-3	-2	110	0	3	x
Cc1cc(-c2csc(N)n2)c(C)n1CCC(C)C	34*	-3	10	86	0	16	11
O=C(C1CC1)N1CCc2cc(Br)c(S(=O)(=O)NCCCN3CCCCC3)cc21	x	x	x	x	x	5	x
COc1ccc([C@H]2N[C@]3(CCCN(Cc4ccc(F)cc4)C3=O)[C@H]3C(=O)N(C)C(=O)[C@@H]23)cc1	3	-4	2	110	2	0	x
O=C(Cc1csc(Nc2nc(=S)[nH]c3ccccc23)n1)NCc1cccc(Cl)c1	32*	-2	3	103	1	5	2
COc1ccc(/C(C)=N/NC(=O)c2nnn(-c3nonc3N)c2CN(C)c2ccccc2)cc1	3	-9	1	x	-1	3	x
O=C(COC(=O)c1ccc(CO)cc1)Nc1ccc2ccccc2c1	10	-1	-7	102	-1	1	x
NC(=O)[C@H]1CC2(CC(c3cccc(NC(=O)COc4ccc(Cl)cc4)c3)=NO2)CN1C(=O)C(c1ccccc1)c1ccccc1 (stereo partly drawn)	33*	-2	1	103	0	13	33
COC(=O)c1ccc(NC(=O)C2CC(=O)N(c3cc(C)ccc3C)C2)cc1 (stereo not drawn)	-4	-1	-3	101	0	-4	x
Cc1cc2c(N)cccc2nn1	37*	-12	-8	x	0	-9	0
Cc1cc2nc(-c3ccc(SCC(=O)Nc4ccc5c(c4)OCCO5)nc3)[nH]c2cc1C	30*	-3	-2	94	3	-2	20
CCCCCCC12Cc3cc(OC)c(OC)cc3C(O1)C1=C(O2)C(C)(C)CCC1=O (stereo not drawn)	x	x	x	x	-1	6	x
N#CC1=C(S)N=C(N)C(c2nc(-c3ccccc3)cs2)C12CCCC2 (stereo not drawn)	52*	-1	5	104	1	16	73*
Cc1ccc(N2CC(C(=O)Nc3nnc(SCC(=O)Nc4cc(C)on4)s3)CC2=O)cc1 (stereo not drawn)	39*	-5	-1	92	-1	4	2
COc1ccccc1NS(=O)(=O)c1ccc(N/N=C/c2c(C)nn(-c3ccccc3)c2N2CCCC2)c([N+](=O)[O-])c1	38*	-4	15	88	-1	4	14
COC(=O)c1ccc(S(=O)(=O)N2CCC(NC(=O)COc3ccc(F)cc3)CC2)cc1	x	x	x	x	x	0	x
O=C(NCCC(F)(F)F)C1Cc2c(-c3ccc(Cl)cc3)ccnc2O1 (stereo not drawn)	1	-5	x	x	0	1	x
O=C1CSc2ccc(C(=O)N3CCCC(C(=O)N4CCN(c5ccc(F)cc5)CC4)C3)cc2N1 (stereo not drawn)	x	x	x	x	x	3	x
O=[N+]([O-])c1cccc(SSc2cccc([N+](=O)[O-])c2)c1	44*	17*	-5	76	1	3	58*
